Hits are enriched below; roughly 10% of the tested compounds scored in any of these assays.
GLS inh: blocks human kidney-isoform glutaminase activity; O94925; GLS enzymatic activity, qHTS titration; Potency, µM (top dose mostly 45.5 µM), inactives show at the highest dose activity change, negative = inhibition, usual class: inhibitors; 0.21% of 410,000 active; AID 624170; further: on the % scale 0 is the no-effect control and ±100 the full control effect
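Two-point fluorescence kinetic (t0, 30 min RT) for hKGA; glutamate detected via glutamate oxidase–HRP–Amplex Red. Substrate: 1 mM L-glutamine solution; buffer 45 mM KH2PO4, pH 8.2.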
JMJD2A Tudor inh: JMJD2A Tudor domain (human) inhibition; AlphaScreen JMJD2A-Tudor / H3K4me3 peptide binding; O75164; Potency, µM (doses to about 114 µM), for inactives: at the top dose activity change, negative = inhibition, actives largely listed as inhibitors; 4.4% of 390,000 active; further: on the % scale 0 is the no-effect control and ±100 the full control effect; nearly all actives have a fitted effect of over 50% in size
BAZ2B inh: BAZ2B (human) inhibition. Q9UIF8. AlphaScreen BAZ2B-H3K14Ac peptide displacement. Potency, µM (titrated, usually from 114 µM), for inactives: top-dose activity change, negative = inhibition, hits mostly inhibitors. 4.4% of 360,000 active; further: on the % scale 0 is the no-effect control and ±100 the full control effect; nearly all actives have a fitted effect of over 60% in size
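In this displacement format the biotinylated H3(5-23) peptide acetylated at Lys14 serves as ligand at 50 nM, with BAZ2B at 50 nM in PBS pH 7.4 containing 0.01% Tween-20. Donor and acceptor beads are 10 ug/mL final.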
HP1b binding inh: inhibitors of HP1-beta chromodomain binding to methylated histone tails; Potency, µM (top dose mostly 114 µM), inactives show at the highest dose activity change, negative = inhibition, actives largely listed as inhibitors; AlphaScreen HP1-beta / biotin-H3K9me3 peptide binding; AID 540317; P83916; 0.56% of 390,000 active; further: nearly all actives have a fitted effect of over 70% in size
Target sequence (P83916 whole entry, looked up): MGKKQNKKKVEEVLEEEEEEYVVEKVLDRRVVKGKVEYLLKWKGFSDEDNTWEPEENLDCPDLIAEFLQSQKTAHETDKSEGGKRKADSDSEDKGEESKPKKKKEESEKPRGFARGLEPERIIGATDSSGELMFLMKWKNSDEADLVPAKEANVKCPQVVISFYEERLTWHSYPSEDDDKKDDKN
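AlphaScreen: HP1-beta (50 nM) preformed 30 min with biotin-H3(1-18)K9me3 peptide (50 nM) in PBS pH 7.4, 0.01% Tween-20. Compound added for 30 min at RT, then streptavidin donor/nickel chelate acceptor beads (10 ug/mL) for 30 min.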
G9a block: G9a (human) methyltransferase inhibition; Potency, µM (doses to about 102 µM), without a hit: top-dose activity, negative = inhibition, hits mostly inhibitors; Q96KQ7; 8.8% of 350,000 active; G9a H3K9 monomethylation, AlphaScreen, 2 h; further: on the % scale 0 is the no-effect control and ±100 the full control effect; nearly all actives have a fitted effect of over 75% in size
Target sequence (Q96KQ7 913-1193 limits assumed): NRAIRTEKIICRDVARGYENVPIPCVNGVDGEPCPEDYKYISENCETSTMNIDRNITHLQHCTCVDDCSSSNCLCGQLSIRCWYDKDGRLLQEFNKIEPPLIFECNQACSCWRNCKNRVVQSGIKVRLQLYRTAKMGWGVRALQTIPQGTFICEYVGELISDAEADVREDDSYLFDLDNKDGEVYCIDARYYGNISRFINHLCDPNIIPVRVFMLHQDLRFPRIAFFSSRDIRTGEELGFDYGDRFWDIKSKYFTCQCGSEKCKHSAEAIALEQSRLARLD
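Step 1: enzyme (final 20 nM) with compound, 15 min RT. Step 2: substrate peptide 500 nM and SAM 20 uM, 2 h RT. Step 3: anti-H3K9me1 antibody and AlphaScreen beads, 10 min, then plate read.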
L3MBTL1 inh: L3MBTL1 (human) inhibition. 0.66% of 230,000 active. Q9Y468. AlphaScreen L3MBTL1–H3K9me1 peptide binding. Potency, µM (highest dose often 57.1 µM), for the others: top-dose activity, negative = inhibition, usual class: inhibitors. AID 485360; further: on the % scale 0 is the no-effect control and ±100 the full control effect; nearly all actives have a fitted effect of over 60% in size
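AlphaScreen proximity signal between nickel-chelate acceptor and streptavidin donor beads (final 10 ug/mL) reports binding of 50 nM L3MBTL1 to 75 nM biotin-H3 K9me1 peptide; complex incubated with compounds 30 min at room temperature; cefsulodin titration as control.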
* hit, by the source's call; ? = inconclusive; . = no result given; [ ] = dose if it differs, or a comment. The call rests on the fitted dose curve; in most records, active means well fitted curve in the direction sought with a large enough effect; inconclusive means small, poorly fitted or top-dose-only effect, or another doubt; inactive means no such curve, though single readings can be large; an effect the other way counts as inactive or inconclusive. Potency means the concentration at half of the fitted maximal effect.

SMILES	GLS inh	JMJD2A Tudor inh	BAZ2B inh	HP1b binding inh	G9a block	L3MBTL1 inh
Cc1nn(C)c(C)c1NC(=O)CCl	-11%	-26%	35µM*	17%	45µM*	9%
CN1CCN(C(c2cccnc2)c2ccc3cccnc3c2O)CC1 (stereo not given)	-8%	?	10µM*	?	?	.
O=C(CN1CCCN(Cc2ccccc2F)S1(=O)=O)Nc1ccc(F)c(Cl)c1	2%	-7%	-2%	14%	7%[59 µM]	.
Cc1ccc(-c2nnc(-c3cccc(Br)c3)o2)cc1	30%	50µM*	8%	-7%	11%[59 µM]	13%[11.4 µM]
O=S(=O)(Nc1nc2ccccc2nc1N1CCN(c2ccccc2)CC1)c1ccc(F)cc1	24%	?	?	-17%	50µM*	-4%
CCOC(=O)C(=CNc1ccc(Cl)cn1)C(=O)OCC	8%	3%	-3%	21%	-6%	7%
Cn1c(-[n+]2c(-c3ccccc3)cc(-c3ccccc3)cc2-c2ccccc2)nc2cc([N+](=O)[O-])ccc21	-1%	-10%	40µM*	17%	1.8µM*	-14%
O=C(Oc1ccc(C(=S)N2CCOCC2)cc1)c1ccc([N+](=O)[O-])cc1	-7%	4%	9%	51%	-13%[0.501 µM]	0%[2.29 µM]
COc1ccc(C2c3[nH]c4ccccc4c3CCN2C(=O)c2cc3ncccn3n2)c(F)c1 (stereo not given)	5%	?	32µM*	2%	20%[12.7 µM]	-18%
CC1CCCC2(C1)NC(=S)N(c1ccccc1)N2 (stereo not given)	16%	79µM*	-4%	51%	?	15%
CCCc1cnc2c(c1SCC(=O)N1CCC(C)CC1)c(=O)n(C)c(=O)n2C	-4%	-9%	-7%	33%	4%[59 µM]	.
Cc1cccc(NC(=O)CCc2nnc3ccc(NCc4ccco4)nn23)n1	?	16%	50µM*	46%	-7%	.
COc1ccc(/C=N/NC(=O)CCn2cnc(-c3ccccc3)c2-c2ccccc2)cc1	4%	20µM*	25µM*	?	?	-8%
COc1ccc(Nc2nnc(SCC(=O)NC3CCS(=O)(=O)C3)s2)cc1 (stereo not given)	1%	-3%	-2%	37%	14µM*	6%
CC(=O)C1=C(c2ccccc2)N(C(C)=O)n2c(nnc2C2CCCCC2)S1	-2%	11%	6%	97%	-1%[59 µM]	.
COc1cc(C2C(C#N)=C(N)OC3=C2C(=O)CC(C)(C)C3)ccc1OCCN1CCOCC1 (stereo not given)	-15%	-15%	-12%	22%	50µM*	1%
C=CCn1c(SCC(=O)NCc2ccc3c(c2)OCO3)nnc1-c1cccnc1	-14%	-7%	-5%	11%	6%	.
NS(=O)(=O)c1ccc(N/N=C/C=C/c2ccccc2[N+](=O)[O-])cc1	?	?	?	?	32µM*	.
O=C(Nc1cc(S(=O)(=O)N2CCOCC2)ccc1N1CCCCC1)c1ccc(Cl)cc1	-25%	-36%	-9%	?	?	-7%
CS(=O)(=O)N1CCC2(CCN(c3ccccn3)CC2)CC1	.	.	.	.	3%[12.7 µM]	.
NC(=O)c1ccc(Oc2cccc3cccnc23)c([N+](=O)[O-])c1	3%	-13%	-14%	21%	24%	-3%
C=CCOC(=O)C1=C(C)NC(SC)=C(C#N)C1c1ccc(OCC)cc1 (stereo not given)	8%	12%	11%	83%	-21%	17%
O=C(O)c1ccc(N=NN2CCCC2)cc1	-1%	-6%	-13%	31%	35µM*	.
CCc1nc(Nc2ccccc2)c2oc3ccccc3c2n1	.	2%	-7%	45%	-23%[59 µM]	8%
Cc1ccc([N+](=O)[O-])cc1S(=O)(=O)Nc1ccccn1	-1%	-3%	0%	37%	5%	35%
SMILES	GLS inh	JMJD2A Tudor inh	BAZ2B inh	HP1b binding inh	G9a block	L3MBTL1 inh
Cc1cccc(N=C2NC(=O)/C(=C/c3cccn3C)S2)c1C	0%	?	32µM*	-16%	?	-7%
C=CCN1c2ccccc2Sc2cnccc21	1%	.	.	.	.	.
Cc1cc(=O)oc2c(C(=O)/C=C/c3ccccc3)c(O)ccc12	-4%	-16%[11.4 µM]	-5%	49%	-23%[2.33 µM]	.
CC(=O)/C(=N/Nc1cccc(C)c1)N1CCOCC1	11%	89µM*	?	6%	0.63µM*	.
Nc1ccc(C(=O)OCC(=O)N2CCc3ccccc3C2)cc1[N+](=O)[O-]	0%	-32%	-33%	1%	-48%[59 µM]	-5%
COCCn1c(SCC(=O)Nc2cccc(S(N)(=O)=O)c2)nc2cc(Cl)ccc2c1=O	?	20µM*	-3%	-17%	3%	9%
NC(=O)CSc1ccc2nnc(-c3ccncc3)n2n1	.	-8%[57.1 µM]	.	12%[57 µM]	.	.
CCC(C)(C)n1nnnc1C(c1cc2ccc(C)cc2[nH]c1=O)N(Cc1cccnc1)Cc1ccco1 (stereo not given)	2%	?	?	-8%	50µM*	-3%
Cc1ccc(C)n1-c1ccc(N2CCOCC2)c([N+](=O)[O-])c1	4%	?	?	-18%	.	30%
O=C(CSc1nc2c([nH]c3ccccc32)c(=O)n1-c1ccccc1)Nc1cccc(C(F)(F)F)c1	-12%	-22%	-2%	17%[57 µM]	10%[59 µM]	.
COCCCNCCCCOc1ccccc1-c1ccccc1	4%	79µM*	71µM*	?	14µM*	-2%
C(=C\c1ccco1)/C=N/n1cnnc1	0%	-13%	-4%	30%	40µM*	?
NC(=O)c1sc2nc3c(c(-c4ccc(Cl)cc4)c2c1N)CCCC3	3%	6%	-4%	41%	11µM*	.
CCOC(=O)c1c(C)c(-c2ccccc2)n(CC(=O)NCCc2ccc(C)cc2)c1C	0%	0%	2%	21%	-5%[59 µM]	.
COc1ccc(C(=O)Nc2cc(-c3cccc(C)c3)nn2-c2ccccc2)cc1	-10%	-8%	5%	12%[57 µM]	2%[59 µM]	.
CCCC1=Nc2cc(C(=O)N3CCC(C)CC3)ccc2Sc2ccc(C)cc21	-3%	-20%	12%	27%	11%[59 µM]	.
Cc1ccc(Sc2ccc(CN3CCCCC3)cc2[N+](=O)[O-])cc1	3%	35µM*	?	?	18µM*	?
COc1ccccc1C(=O)Nc1nc2nc(C)c(Cc3ccccc3)c(=O)n2[nH]1	0%	-30%	?	32%	?	.
C/C(=N\Nc1nc2ccccc2[nH]1)c1ccc2c(c1)OCO2	24%	40µM*	?	?	?	.
